Screening data deposited in PubChem by National Center for Advancing Translational Sciences (NCATS).
An excerpt weighted towards active compounds, which were near 18% of everything screened.
PLK1 PBD inh: PLK1 (human) polo-box domain binding inhibition | AID 720504 | 360,000 tested, 2.8% active | Potency, µM, inactives show max response, negative = inhibition, most hits filed as inhibitors | Plk1 PBD binding of FITC phosphopeptide, fluorescence polarization | P53350; also: series mostly up to about 57 µM; nearly all actives have a fitted effect of over 65% in size
TDP1 cell CPT: DT40-hTDP1 cell growth loss with CPT; chicken DT40 Tdp1-/-;hTDP1 cells + 20 nM CPT, ATP luminescence, 48 h; Potency, µM (series often up to 46.2 µM), for the others: at the top dose activity change, negative = growth inhibition, usual class: inhibitors; 420,000 tested, 12% active; also: nearly all actives have a fitted effect of over 55% in size
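Chicken DT40 Tdp1-/- cells stably complemented with human TDP1 were seeded at 400 cells/well in medium containing 20 nM camptothecin, exposed to pin-transferred compounds, and grown at 37 °C for at least 48 hr. Viability was read as ATP luminescence.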
GCN5L2 inh: inhibitors of human GCN5L2 histone acetyltransferase; GCN5L2 HAT assay, ThioGlo1 CoA-SH fluorescence; Potency, µM (doses to about 58.9 µM), inactives show at the top dose activity change, negative = inhibition, most hits filed as inhibitors; 390,000 tested, 0.21% active; AID 504327
Target sequence (Q92830 whole entry, looked up): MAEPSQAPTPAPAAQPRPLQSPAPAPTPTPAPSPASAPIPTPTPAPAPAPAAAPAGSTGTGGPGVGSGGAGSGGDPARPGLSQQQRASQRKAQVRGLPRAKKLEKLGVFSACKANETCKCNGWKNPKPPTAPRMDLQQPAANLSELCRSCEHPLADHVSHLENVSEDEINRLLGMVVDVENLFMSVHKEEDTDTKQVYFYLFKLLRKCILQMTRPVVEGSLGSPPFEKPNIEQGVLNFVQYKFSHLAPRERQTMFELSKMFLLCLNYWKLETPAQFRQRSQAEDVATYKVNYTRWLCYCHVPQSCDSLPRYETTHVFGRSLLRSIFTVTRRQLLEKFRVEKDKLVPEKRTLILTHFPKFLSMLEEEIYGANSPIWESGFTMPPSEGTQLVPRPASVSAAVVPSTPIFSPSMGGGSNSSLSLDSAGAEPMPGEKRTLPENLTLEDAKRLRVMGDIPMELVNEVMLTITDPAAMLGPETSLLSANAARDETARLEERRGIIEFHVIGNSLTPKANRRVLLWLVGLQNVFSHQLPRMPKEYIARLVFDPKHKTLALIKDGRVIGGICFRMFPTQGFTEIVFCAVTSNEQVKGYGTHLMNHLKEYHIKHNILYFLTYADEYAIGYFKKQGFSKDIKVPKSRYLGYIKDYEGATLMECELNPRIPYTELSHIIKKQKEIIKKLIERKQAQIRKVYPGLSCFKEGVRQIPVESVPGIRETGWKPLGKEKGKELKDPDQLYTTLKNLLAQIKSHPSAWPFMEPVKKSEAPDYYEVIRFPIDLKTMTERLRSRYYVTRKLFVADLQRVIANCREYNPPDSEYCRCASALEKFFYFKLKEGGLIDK
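Preincubate 20nM GCN5L2 with compound 15 min, RT → add 50uM ThioGlo1 + 75uM H3(1-25) + 70uM acetyl-CoA → read fluorescence 0 and 20 min. Primary qHTS; fluorescent artifacts likely.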
TDP1 cell noCPT: qHTS for Inhibitors of human tyrosyl-DNA phosphodiesterase 1 (TDP1): qHTS in cells in absence of CPT; DT40 Tdp1-/- hTDP1 cells, no CPT, ATP luminescence, 48 h; Potency, µM (top dose mostly 46.2 µM), for the others: at the top dose activity change, negative = growth inhibition, most hits filed as inhibitors; 420,000 tested, 15% active; also: nearly all actives have a fitted effect of over 55% in size
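Cells were dispensed at 400 per well, compounds added by pin tool, plates incubated ≥48 hr at 37 °C, then CellTiter-Glo added for 30 min at room temperature before luminescence reading. Line: DT40 Tdp1-/- complemented with hTDP1; camptothecin omitted.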
VDR inh: vitamin D3 receptor (human) inhibition; P11473; VDR-SRC2-3 peptide fluorescence polarization, 2 h; Potency, µM, for the others: max response, negative = inhibition, hits mostly inhibitors; 400,000 tested, 0.93% active; AID 504847
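Inhibition of the VDR/SRC2-3 peptide interaction is quantified by fluorescence polarization. Compounds (23 nl, pintool) incubate with the reagents for 2 hours at ambient room temperature.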
TDP1 inh: TDP1 (human) enzyme inhibition | Potency, µM (titrated, usually from 130 µM), inactives show at the highest dose activity change, negative = inhibition, actives largely listed as inhibitors | 350,000 tested, 0.28% active | recombinant TDP1, AlphaScreen DNA substrate cleavage | Q9NUW8; also: nearly all actives have a fitted effect of over 40% in size
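Here, a 5' biotin and 3' phosphotyrosine-FITC DNA oligonucleotide reports Tdp1 activity: intact substrate bridges AlphaScreen beads, while cleavage leaves a 3' phosphate and drops signal. All incubations at room temperature.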
Starred values were filed as active, the others as inactive; [ ] = dose if it differs, or a comment. Calls follow the shape of the dose curve; as a rule, active = well fitted curve in the direction sought with a large enough effect; inconclusive = small, poorly fitted or top-dose-only effect, or another doubt; inactive = no such curve, though single readings can be large; an effect the other way counts as inactive or inconclusive. % is scaled to controls: 0 for no effect and ±100 for the full control effect; potency is read from the fitted curve at half-maximal effect.

`COC(=O)c1sc(NC(=O)CN2CCN(c3cccc(Cl)c3)CC2)c(C(=O)OC)c1C` gave PLK1 PBD inh 1.3%, TDP1 cell CPT 29.1µM*, TDP1 cell noCPT 32.6µM* and VDR inh -14.3%.
`CCc1cc2c3c(c1)/C(=C1/SC(N)=NC1=O)C(=O)N3C(C)(C)C=C2C` gave PLK1 PBD inh -9.3%, TDP1 cell CPT -1.1%, GCN5L2 inh 0.5%, TDP1 cell noCPT 2.2%, VDR inh 8.7% and TDP1 inh -2.1%.
`Cc1nc2ccccc2n1Cc1ccc(Br)cc1` gave PLK1 PBD inh -4.3%, TDP1 cell CPT 5.8µM*, TDP1 cell noCPT 6.51µM* and VDR inh -12.2%.
CSc1ccc(/C=C/C(=O)Nc2ccccc2)cc1 was read as PLK1 PBD inh -3.6%, TDP1 cell CPT inconclusive, GCN5L2 inh -2.7%, TDP1 cell noCPT -23.8%, VDR inh -1.7% and TDP1 inh 0.0%.
For CCCC(=O)c1ccc(N2CCN(C(=O)c3ccc(Br)cc3)CC2)c(F)c1 the results were PLK1 PBD inh -6.8%, TDP1 cell CPT 23.1µM*, GCN5L2 inh -14.3%, TDP1 cell noCPT 7.31µM*, VDR inh -10.2% and TDP1 inh 4.0%.
CSc1ccc(Cl)c(C(=O)NNC(=O)c2csc(N3CCOCC3)n2)c1 was read as PLK1 PBD inh -12.3%, TDP1 cell CPT -1.1%, GCN5L2 inh 3.1%, TDP1 cell noCPT -21.9%, VDR inh -2.9% and TDP1 inh 0.9%.
For COc1ccccc1-c1nnc(NC(=O)c2ccc3c(c2)OCO3)s1 the results were PLK1 PBD inh -10.9%, TDP1 cell CPT 2.31µM*, GCN5L2 inh -1.7%, TDP1 cell noCPT 2.06µM*, VDR inh -8.6% and TDP1 inh 4.3%.
O=C(O)c1ccc(-c2ccc(-c3ccccc3)cc2)o1 was read as GCN5L2 inh -21.1%[88.6 µM], VDR inh 89.1µM* and TDP1 inh -9.2%[234 µM].
For COc1ccc2ccccc2c1C1CC(=O)N2CN(Cc3ccco3)CSC2=C1C#N (stereo not given) the results were PLK1 PBD inh 18.9µM*, TDP1 cell CPT -17.1%, GCN5L2 inh inconclusive, TDP1 cell noCPT inconclusive, VDR inh inconclusive and TDP1 inh 6.1%.
`N#Cc1ccccc1COc1cccc2c1CCCC2O` (stereo not given) gave PLK1 PBD inh -16.7%, TDP1 cell CPT inconclusive, GCN5L2 inh 0.1%, TDP1 cell noCPT 14.6µM* and VDR inh -14.1%.
Screening COc1cc(-c2nnn(CC(=O)Nc3ccc(OC(F)(F)F)cc3)n2)cc(OC)c1OC returned TDP1 cell CPT 20.6µM*, GCN5L2 inh -14.2%, TDP1 cell noCPT 7.31µM*, VDR inh 1.5% and TDP1 inh -1.9%.
CCCC[C@@H](CNC)NC[C@H](Cc1ccc(O)cc1)NCCc1ccc(OCC)cc1 was read as PLK1 PBD inh -2.0%, TDP1 cell CPT 5.17µM*, GCN5L2 inh -2.7%, TDP1 cell noCPT 3.26µM* and VDR inh -9.3%.
Cc1ccc(CN2C(=O)CSCC2(C)C(=O)Nc2c(C)cccc2C)cc1 (stereo not given) was read as PLK1 PBD inh -1.2%, TDP1 cell CPT 12.9% and TDP1 cell noCPT -2.9%.
CN1CCN(C(=S)c2cn(CCOc3ccccc3F)c3ccccc23)CC1 was read as PLK1 PBD inh inconclusive, TDP1 cell CPT inconclusive, GCN5L2 inh -2.2%, TDP1 cell noCPT 18.4µM*, VDR inh -27.8% and TDP1 inh 9.6%.
For COC(=O)CC1(CC(N)=O)SCCS1 the results were PLK1 PBD inh -3.0%, TDP1 cell CPT -20.6%, TDP1 cell noCPT inconclusive and VDR inh -18.0%.
Cc1ccc(Cn2c(=O)n(Cc3ccccc3)c(=O)c3oc4ccccc4c32)cc1 was read as TDP1 cell CPT 15.2%, GCN5L2 inh 0.9%, TDP1 cell noCPT 5.0%, VDR inh 8.5% and TDP1 inh 2.6%.
COc1ccc(C(O)C(CN2CCOCC2)c2ccccc2)cc1F (stereo not given) was read as PLK1 PBD inh -7.5%, TDP1 cell CPT -23.4%, GCN5L2 inh -5.8%, TDP1 cell noCPT -28.2%, VDR inh 1.6% and TDP1 inh 5.6%.
Screening COc1nnc(-c2ccc(C(=O)N3C[C@@H]4C[C@H](C3)c3cccc(=O)n3C4)cc2)c2ccccc12 returned PLK1 PBD inh -4.8%, TDP1 cell CPT 15.2%, GCN5L2 inh -0.6%, TDP1 cell noCPT 18.9%, VDR inh 7.9% and TDP1 inh -14.6%.
Screening CC12CCC(=O)N1C(C(=O)OCC(=O)Nc1ccc(C(F)(F)F)cc1)CS2 (stereo not given) returned PLK1 PBD inh -2.7%, TDP1 cell CPT -17.5%, GCN5L2 inh -0.5%, TDP1 cell noCPT -6.3%, VDR inh 6.7% and TDP1 inh 1.3%.
For O=C(NCc1ccccc1)c1ccc2c(c1)sc1nc(-c3ccc(F)cc3)cn12 the results were TDP1 cell CPT -11.9%, GCN5L2 inh -4.4%, TDP1 cell noCPT -17.1%, VDR inh 11.6% and TDP1 inh -1.3%.
Screening Cc1cccc(C(=O)NCC(=O)OCc2cc(=O)n3nc(C)sc3n2)c1 returned TDP1 cell CPT -1.0%, GCN5L2 inh -3.4%, TDP1 cell noCPT 3.3%, VDR inh 14.1% and TDP1 inh -1.9%.
`CCOc1ccc(C(NC(C)=O)c2cc(Cl)c3cccnc3c2O)cc1` (stereo not given) gave TDP1 cell CPT 3.16µM* and TDP1 cell noCPT 3.98µM*.
Screening COC(=O)CC1C2(C)CC34OC5(C)O[C@@]6(C7/C(=C(/O)C(C)C)C(=O)OC(c8ccoc8)[C@]7(C)C(OC(C)=O)C(OC(C)=O)[C@]6(O5)[C@@]13C)C(OC(C)=O)[C@]4(O)C2OC(=O)C(C)C (stereo not given in full) returned TDP1 cell CPT -13.6%, GCN5L2 inh -4.4%, TDP1 cell noCPT -3.7%, VDR inh 3.5% and TDP1 inh 8.5%[56.1 µM].
C[C@@H](C(=O)NCc1ccccn1)[C@@H]1C[C@@]1(C)[C@@H](NC(=O)OCc1ccccc1)c1ccccc1 was read as PLK1 PBD inh -1.3%, TDP1 cell CPT 23.1µM*, GCN5L2 inh -3.8%, TDP1 cell noCPT 13µM*, VDR inh -20.3% and TDP1 inh -1.3%.
For CCCN1CNc2c(c(=O)[nH]c(=S)n2CCc2ccc(OC)cc2OC)C1 the results were TDP1 cell CPT inconclusive, TDP1 cell noCPT 12.6µM*, VDR inh -6.0% and TDP1 inh 0.0%.
